Among the data in PubChem BioAssay (NCI) are growth inhibition values, retold here.

This is part of a sample that, as a whole, favours compounds with a hit. Of some 79,000 tested, about 15% had one in any assay. Calls of active or inactive are those of the source. No stated cut-off is given here; in the data, active means growth inhibition above about 70%; inactive means the rest.

One experiment is described as follows: NCI Yeast Anticancer Drug Screen. Data for the rad50 strain (AID 155).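 Further: 0% = growth of vehicle-only cultures of the same strain.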 The following applies: S. cerevisiae rad50 strain growth inhibition; at 50.0 µM; active compounds read high. The method in brief: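 Vehicle-treated cultures provide the reference for the growth inhibition reported for compound-exposed, repair-deficient yeast.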
As for `Cc1cn(C2CC(Br)C(COC(c3ccccc3)(c3ccccc3)c3ccccc3)O2)c(=O)[nH]c1=O` (stereo not drawn), the growth inhibition is 97.6% (active).

As to `CC1CCN(CCOC(=O)C(c2ccccc2)C2C=CCCC2)C1` (stereo not drawn), the growth inhibition was 62.9% (inactive).

Consider `C=CC(c1ccccc1)[C@@]1(OC(C)=O)C(=O)C(=O)OC1C1COC(C)(C)O1` (stereo partly drawn), for which the growth inhibition is 86.3% (active).

Turning to `CC(C)S(=O)(=O)ON1C(=O)c2ccc(N(C)C)cc2C1=O`, the growth inhibition was 91.7% (active).

Turning to `CCCC(Sc1ccccc1)c1ccccc1NC(C)=O` (stereo not drawn), the growth inhibition is 85.5% (active).

Consider `Oc1c(C(Nc2ccccn2)c2ccccc2)ccc2cccnc12` (stereo not drawn), for which the growth inhibition was 94.6% (active).

Take `CC(=O)NC1=C(Cl)C(=O)c2ccccc2C1=O`: the growth inhibition was 99.5% (active).

On to `CC1OC(c2ccc3c(c2)OCO3)OC1C` (stereo not drawn), for which the growth inhibition is -21.6% (inactive).

Take `CN(C)CC(CN1CCCC1)C(=O)c1ccccc1` (stereo not drawn): the growth inhibition was 56.6% (inactive).

For `O=S(=O)(O)c1ccc2c(c1)C1C(C3C2C2(Cl)C(Cl)=C(Cl)C3(Cl)C2(Cl)Cl)C2(Cl)C(Cl)=C(Cl)C1(Cl)C2(Cl)Cl` (stereo not drawn), the growth inhibition was 85.9% (active).

With `Cc1cc(Cl)nc2ccc(Cc3ccc4nc(Cl)cc(C)c4c3)cc12`, the growth inhibition is 15.1% (inactive).

Turning to `CC1CCC2(C)C(CC=C(C=O)C2(O)C=O)C12CO2` (stereo not drawn), the growth inhibition was 93.4% (active).

`Cc1c(C)c(C)c(C(=O)c2ccccc2C(=O)NCCSC(C)(C)C)c(C)c1C`: the growth inhibition is 82.6% (active).

Take `O=[N+]([O-])C(=C1Nc2ccccc2N1)C(Cl)=C(Cl)Cl`: the growth inhibition was -4.9% (inactive).

`CCCCNc1ccc(C(=O)OC2CCN(C)CC2)c(Cl)c1`: the growth inhibition was 97% (active).

In the case of `CC(C)(C)OC(=O)c1ccc(NCC2=C(Br)C(=O)C=CC2=O)cc1`, the growth inhibition is 89.8% (active).

As to `N#CC(c1ccc(Cl)cc1)c1ccc([N+](=O)[O-])cc1` (stereo not drawn), the growth inhibition is 40.9% (inactive).

As for `O=C(CC(=O)c1ccccc1NC1=Cc2ccccc2C(=O)C1=O)C(=O)NC1=C(Cl)C(=O)c2ccccc2C1=O`, the growth inhibition was 88% (active).

As to `O=S(=O)(Nc1ccc2c3c(cccc13)C=C2)c1ccccc1`, the growth inhibition was 64.5% (inactive).

With `CC(=O)c1cccc(NC(=O)C(=O)NNc2n[nH]c(=S)n2N)c1`, the growth inhibition was 89.4% (active).

As to `Nc1ncc(C(=O)c2ccccc2)cc1[N+](=O)[O-]`, the growth inhibition was -5.7% (inactive).

With `COc1ccc2cc(C3CCCC3(C)CC(=O)O)ccc2c1` (stereo not drawn), the growth inhibition is 57.2% (inactive).

For the compound `CNc1ccc(N=O)cc1`, the growth inhibition is 87.8% (active).

`S=c1sc2nc(Cl)nc(Cl)c2s1`: the growth inhibition is 87.1% (active).

As for `CC(=O)O/C=C1\c2ccccc2CCC1c1ccc2ccccc2c1` (stereo not drawn), the growth inhibition is -4.45% (inactive).

For `CC1(C)C2CCC(C2)C1OC(=O)c1ccccc1C(=O)O` (stereo not drawn), the growth inhibition is 1.45% (inactive).

For `Cc1cc(=O)oc2c3c(ccc12)OC(c1ccc(Br)cc1)CC3=O` (stereo not drawn), the growth inhibition was 6.65% (inactive).

`Cc1cc(N(CCOS(C)(=O)=O)CCOS(C)(=O)=O)ccc1C=Nc1cccc(Cl)c1`: the growth inhibition is 90.3% (active).

With `CN(C)CCOc1cc2c(c3ccccc13)-c1ccccc1C2O` (stereo not drawn), the growth inhibition was 98.3% (active).

`NC(=S)C(=Nc1ccccc1F)Nc1ccccc1F`: the growth inhibition is 8.4% (inactive).

On to `CCCCOc1ccc(NC(=S)Nc2ccc(OCCN(CC)CC)cc2)cc1`, for which the growth inhibition was 63.6% (inactive).

`CC1CCN(CC(=O)N2c3ccccc3Sc3cc4ccccc4cc32)CC1`: the growth inhibition was 10.2% (inactive).

Take `CC(C)C1COC(c2ccc3ccccc3c2-c2c(O[Si](C)(C)C(C)(C)C)ccc3ccccc23)=N1` (stereo not drawn): the growth inhibition was 93.2% (active).

As to `CN(C)c1ccc(/C=C(\C#N)c2cccc(Cl)c2)cc1`, the growth inhibition was 16.7% (inactive).

Turning to `CCN(CC)CCNc1ccc(C)c2oc3ccc(O)cc3c(=O)c12`, the growth inhibition is 99% (active).

Regarding `CN(C)CC1CCc2c(ccc3ccccc23)C1=O` (stereo not drawn), the growth inhibition is 69% (inactive).

For `C[C@]12CCC(=O)C=C1CC[C@@H]1[C@@H]2[C@@H](O)C[C@@]2(C)[C@H]1CC[C@]2(O)C(=O)COC(=O)CCC1CCCC1`, the growth inhibition is 83.9% (active).

On to `O=C(CSc1nnc(Cc2ccccc2)o1)Nc1ccc(Cl)cc1[N+](=O)[O-]`, for which the growth inhibition was 83% (active).

Consider `Cc1cccc2c1Oc1ccccc1C2N1C(=O)/C(=C/c2ccccc2Cl)SC1=S` (stereo not drawn), for which the growth inhibition was 60.1% (inactive).

Another experiment can be described thus: NCI Yeast Anticancer Drug Screen. Data for the mec2-1 strain (AID 157). The following applies: S. cerevisiae mec2-1 strain, at 5.0 µM (retest, dose inferred, filed as 0.5), active compounds read high. In outline: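 Using mec2-1 yeast: add compound, measure growth, express inhibition versus vehicle-treated cultures.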
Regarding `Cc1cn(C2CC(Br)C(COC(c3ccccc3)(c3ccccc3)c3ccccc3)O2)c(=O)[nH]c1=O` (stereo not drawn), the growth inhibition was 6% (inactive).

`CC1CCN(CCOC(=O)C(c2ccccc2)C2C=CCCC2)C1` (stereo not drawn): the growth inhibition is 3% (inactive).

With `C=CC(c1ccccc1)[C@@]1(OC(C)=O)C(=O)C(=O)OC1C1COC(C)(C)O1` (stereo partly drawn), the growth inhibition was 75% (active).

As for `CC(C)S(=O)(=O)ON1C(=O)c2ccc(N(C)C)cc2C1=O`, the growth inhibition was 14% (inactive).

For the compound `CCCC(Sc1ccccc1)c1ccccc1NC(C)=O` (stereo not drawn), the growth inhibition is 0% (inactive).

Regarding `Oc1c(C(Nc2ccccn2)c2ccccc2)ccc2cccnc12` (stereo not drawn), the growth inhibition was 19% (inactive).

On to `CC(=O)NC1=C(Cl)C(=O)c2ccccc2C1=O`, for which the growth inhibition was 93% (active).

For the compound `CC1OC(c2ccc3c(c2)OCO3)OC1C` (stereo not drawn), the growth inhibition is -4% (inactive).

For the compound `CN(C)CC(CN1CCCC1)C(=O)c1ccccc1` (stereo not drawn), the growth inhibition is -2% (inactive).

As to `O=S(=O)(O)c1ccc2c(c1)C1C(C3C2C2(Cl)C(Cl)=C(Cl)C3(Cl)C2(Cl)Cl)C2(Cl)C(Cl)=C(Cl)C1(Cl)C2(Cl)Cl` (stereo not drawn), the growth inhibition is -8% (inactive).

Take `Cc1cc(Cl)nc2ccc(Cc3ccc4nc(Cl)cc(C)c4c3)cc12`: the growth inhibition is 15% (inactive).

Regarding `CC1CCC2(C)C(CC=C(C=O)C2(O)C=O)C12CO2` (stereo not drawn), the growth inhibition is 99% (active).

Turning to `Cc1c(C)c(C)c(C(=O)c2ccccc2C(=O)NCCSC(C)(C)C)c(C)c1C`, the growth inhibition was 45% (inactive).

Consider `O=[N+]([O-])C(=C1Nc2ccccc2N1)C(Cl)=C(Cl)Cl`, for which the growth inhibition is 10% (inactive).

Turning to `CCCCNc1ccc(C(=O)OC2CCN(C)CC2)c(Cl)c1`, the growth inhibition was 99% (active).

Regarding `CC(C)(C)OC(=O)c1ccc(NCC2=C(Br)C(=O)C=CC2=O)cc1`, the growth inhibition is 12% (inactive).

Take `N#CC(c1ccc(Cl)cc1)c1ccc([N+](=O)[O-])cc1` (stereo not drawn): the growth inhibition was -16% (inactive).

As to `O=C(CC(=O)c1ccccc1NC1=Cc2ccccc2C(=O)C1=O)C(=O)NC1=C(Cl)C(=O)c2ccccc2C1=O`, the growth inhibition was 21% (inactive).

Turning to `O=S(=O)(Nc1ccc2c3c(cccc13)C=C2)c1ccccc1`, the growth inhibition is -4% (inactive).

For the compound `CC(=O)c1cccc(NC(=O)C(=O)NNc2n[nH]c(=S)n2N)c1`, the growth inhibition was -20% (inactive).

Turning to `Nc1ncc(C(=O)c2ccccc2)cc1[N+](=O)[O-]`, the growth inhibition was -44% (inactive).

Consider `COc1ccc2cc(C3CCCC3(C)CC(=O)O)ccc2c1` (stereo not drawn), for which the growth inhibition is 11% (inactive).

For the compound `CNc1ccc(N=O)cc1`, the growth inhibition is 27% (inactive).

With `S=c1sc2nc(Cl)nc(Cl)c2s1`, the growth inhibition was 100% (active).

Take `CC(=O)O/C=C1\c2ccccc2CCC1c1ccc2ccccc2c1` (stereo not drawn): the growth inhibition is -4% (inactive).

Regarding `CC1(C)C2CCC(C2)C1OC(=O)c1ccccc1C(=O)O` (stereo not drawn), the growth inhibition is -2% (inactive).

As to `Cc1cc(=O)oc2c3c(ccc12)OC(c1ccc(Br)cc1)CC3=O` (stereo not drawn), the growth inhibition is 15% (inactive).

For `Cc1cc(N(CCOS(C)(=O)=O)CCOS(C)(=O)=O)ccc1C=Nc1cccc(Cl)c1`, the growth inhibition was 44% (inactive).

On to `CN(C)CCOc1cc2c(c3ccccc13)-c1ccccc1C2O` (stereo not drawn), for which the growth inhibition was 0% (inactive).

`NC(=S)C(=Nc1ccccc1F)Nc1ccccc1F`: the growth inhibition was -8% (inactive).

`CCCCOc1ccc(NC(=S)Nc2ccc(OCCN(CC)CC)cc2)cc1`: the growth inhibition was 28% (inactive).

As to `CC1CCN(CC(=O)N2c3ccccc3Sc3cc4ccccc4cc32)CC1`, the growth inhibition is 4% (inactive).

Consider `CC(C)C1COC(c2ccc3ccccc3c2-c2c(O[Si](C)(C)C(C)(C)C)ccc3ccccc23)=N1` (stereo not drawn), for which the growth inhibition is 14% (inactive).

`CN(C)c1ccc(/C=C(\C#N)c2cccc(Cl)c2)cc1`: the growth inhibition was -1% (inactive).

In the case of `CCN(CC)CCNc1ccc(C)c2oc3ccc(O)cc3c(=O)c12`, the growth inhibition is 27% (inactive).

For `CN(C)CC1CCc2c(ccc3ccccc23)C1=O` (stereo not drawn), the growth inhibition is -16% (inactive).

Turning to `C[C@]12CCC(=O)C=C1CC[C@@H]1[C@@H]2[C@@H](O)C[C@@]2(C)[C@H]1CC[C@]2(O)C(=O)COC(=O)CCC1CCCC1`, the growth inhibition is 29% (inactive).

As for `O=C(CSc1nnc(Cc2ccccc2)o1)Nc1ccc(Cl)cc1[N+](=O)[O-]`, the growth inhibition is -13% (inactive).

As to `Cc1cccc2c1Oc1ccccc1C2N1C(=O)/C(=C/c2ccccc2Cl)SC1=S` (stereo not drawn), the growth inhibition was 99% (active).
